Test results as given in PubChem BioAssay (NCATS).
Records with an inconclusive call do not appear. Calls of active or inactive are those of the source. Calls come from the whole dose curve; as a rule, active = well fitted curve in the direction sought with a large enough effect; inconclusive = small, poorly fitted or top-dose-only effect, or another doubt; inactive = no such curve, though single readings can be large; an effect the other way counts as inactive or inconclusive.

Tests used:
CRL-7250 = normal cell line; assay: Cytotoxic Profiling of Annotated Libraries Using Quantitative High-Throughput Screening (AID 1296008); conditions: Five cell lines viability, CellTiter-Glo ATP luminescence, 48-72 h; max response: hits give low values; note: nearly all actives have a fitted effect of over 60% in size
Summary of the method: (§1)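 Cells exposed to compounds for 48 or 72 hr at 37 degrees Celsius. Viability read as ATP-coupled luminescence with CellTiter-Glo after 10 min at room temperature.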

HEK293 = assay: as above; conditions: Five cell lines viability, CellTiter-Glo ATP luminescence, 48-72 h; max response: hits give low values
Summary of the method: as §1

HaCat [1] = assay: as above; conditions: Five cell lines viability, CellTiter-Glo ATP luminescence, 48-72 h; max response: hits give low values
Summary of the method: as §1

KB-3-1 = assay: as above; conditions: Five cell lines viability, CellTiter-Glo ATP luminescence, 48-72 h; max response: hits give low values
Summary of the method: as §1

MCC-13 = assay: qHTS assay to identify novel small-molecules to repurpose for Merkel cell carcinoma treatment (AID 1296009); conditions: MCC and control cell lines, CellTiter-Glo viability, 72 h; series mostly up to 46 µM; note: nearly all actives have a fitted effect of over 60% in size
Summary of the method: (§2)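 Cells were treated for 72 hr at 37 degree celsius with compounds in 8- or 11-point dose response. Viability was read by CellTiter-Glo luminescence, normalized to no-cell (cytotoxicity) and DMSO controls.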

MCC-26 = assay: as above; conditions: MCC and control cell lines, CellTiter-Glo viability, 72 h; series mostly up to 46 µM
Summary of the method: as §2

MKL-1 = assay: as above; conditions: MCC and control cell lines, CellTiter-Glo viability, 72 h; series mostly up to 46 µM
Summary of the method: as §2

MKL-2 = assay: as above; conditions: MCC and control cell lines, CellTiter-Glo viability, 72 h; series mostly up to 46 µM
Summary of the method: as §2

UISO = assay: as above; conditions: MCC and control cell lines, CellTiter-Glo viability, 72 h; series mostly up to 46 µM
Summary of the method: as §2

WaGa = assay: as above; conditions: MCC and control cell lines, CellTiter-Glo viability, 72 h; series mostly up to 46 µM
Summary of the method: as §2

CAOV3 = assay: Primary qHTS to identify gynecologic anti-cancer compounds using libraries of approved drugs and bioactive compounds (AID 1345084); conditions: Gynecologic cancer cell panel viability, ATPlite luminescence, 48 h; series mostly up to 57.5 µM; note: nearly all actives have a fitted effect of over 55% in size
Summary of the method: (§3)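 Luminescence from the ATPlite ATP-monitoring reagent indicates viable cell number; lower signal means cytotoxicity. Cells received compound 16 h after seeding and were exposed for 48 h across five concentrations.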

CASKI = assay: as above; conditions: Gynecologic cancer cell panel viability, ATPlite luminescence, 48 h; series mostly up to 57.5 µM
Summary of the method: as §3

Es-2 = assay: as above; conditions: Gynecologic cancer cell panel viability, ATPlite luminescence, 48 h; series mostly up to 57.5 µM
Summary of the method: as §3

Hek293T [2] = assay: as above; conditions: Gynecologic cancer cell panel viability, ATPlite luminescence, 48 h, control line for the selectivity index; series mostly up to 57.5 µM
Summary of the method: as §3

NIH3T3 [3] = assay: Cytotoxic Profiling of Annotated Libraries Using Quantitative High-Throughput Screening (AID 1296008); conditions: Five cell lines viability, CellTiter-Glo ATP luminescence, 48-72 h; max response: hits give low values; note: nearly all actives have a fitted effect of over 60% in size
Summary of the method: as §1

NIH3T3 [4] = assay: qHTS assay to identify novel small-molecules to repurpose for Merkel cell carcinoma treatment (AID 1296009); conditions: MCC and control cell lines, CellTiter-Glo viability, 72 h; at 44.8 µM (top of the series) unless noted; note: nearly all actives have a fitted effect of over 60% in size
Summary of the method: as §2

C33A = assay: Primary qHTS to identify gynecologic anti-cancer compounds using libraries of approved drugs and bioactive compounds (AID 1345084); conditions: Gynecologic cancer cell panel viability, ATPlite luminescence, 48 h; series mostly up to 57.5 µM; note: nearly all actives have a fitted effect of over 55% in size
Summary of the method: as §3

HeLa = assay: as above; conditions: Gynecologic cancer cell panel viability, ATPlite luminescence, 48 h; series mostly up to 57.5 µM
Summary of the method: as §3

HACAT [5] = assay: qHTS assay to identify novel small-molecules to repurpose for Merkel cell carcinoma treatment (AID 1296009); conditions: MCC and control cell lines, CellTiter-Glo viability, 72 h; at 44.8 µM (top of the series) unless noted; note: nearly all actives have a fitted effect of over 60% in size
Summary of the method: as §2

HEK293T [6] = assay: as above; conditions: MCC and control cell lines, CellTiter-Glo viability, 72 h; at 44.8 µM (top of the series) unless noted
Summary of the method: as §2
% is set by controls: 0 for no effect and ±100 for the full control effect; potency is the fitted concentration of half-maximal effect.

CN1C[C@H](C(=O)N[C@]2(C)O[C@@]3(O)[C@@H]4CCCN4C(=O)[C@H](Cc4ccccc4)N3C2=O)C[C@@H]2c3cccc4[nH]cc(c34)C[C@H]21
active: Potency (HEK293) 10.6 µM
inactive: outcome (CRL-7250) | max response (HaCat [1]) -5.88% | max response (KB-3-1) 0.239% | Potency (MCC-13) | Potency (MCC-26) | Potency (MKL-1) | Potency (MKL-2) | Potency (UISO) | Potency (WaGa) | Potency (CAOV3) | Potency (CASKI) | Potency (Es-2) | Potency (Hek293T [2])

CCc1c(C)[nH]c2c1C(=O)C(CN1CCOCC1)CC2 (stereo unspecified)
inactive: outcome (CRL-7250) | max response (HEK293) -11.2% | max response (KB-3-1) -8.21% | outcome (NIH3T3 [3]) | Potency (MCC-13) | Potency (MCC-26) | outcome (NIH3T3 [4]) | Potency (UISO) | Potency (C33A) | Potency (CAOV3) | Potency (CASKI) | Potency (Es-2) | Potency (HeLa) | Potency (Hek293T [2])
active: Potency (MKL-2) 9.44 µM

COC(=O)[C@@H](N)Cc1ccc(O)c(O)c1
inactive: max response (CRL-7250) 0.35% | max response (HEK293) -4.7% | max response (HaCat [1]) 3.62% | max response (NIH3T3 [3]) -6.82% | Potency (MCC-13) | Potency (MCC-26) | Potency (UISO) | Potency (C33A) | Potency (CAOV3) | Potency (CASKI) | Potency (Es-2) | Potency (Hek293T [2])

O=C(O)CN(CCOCCOCCN(CC(=O)O)CC(=O)O)CC(=O)O
inactive: outcome (CRL-7250) | max response (HEK293) 0.265% | max response (HaCat [1]) 4.17% | max response (NIH3T3 [3]) -0.882% | activity change, negative = cytotoxicity (MCC-13) -0.433% [at 0.597 µM] | activity change, negative = cytotoxicity (MCC-26) 19.1% [at 0.597 µM] | activity change, negative = cytotoxicity (MKL-1) 14.4% [at 0.597 µM] | activity change, negative = cytotoxicity (MKL-2) 9.35% [at 0.597 µM] | activity change, negative = cytotoxicity (UISO) 21.4% [at 0.597 µM] | activity change, negative = cytotoxicity (WaGa) 12.3% [at 0.597 µM] | activity change, negative = cytotoxicity (C33A) 11.2% [at 0.462 µM] | activity change, negative = cytotoxicity (CAOV3) 7.4% [at 0.462 µM] | activity change, negative = cytotoxicity (CASKI) 2.67% [at 0.462 µM] | activity change, negative = cytotoxicity (Es-2) -1.06% [at 0.462 µM] | activity change, negative = cytotoxicity (HeLa) 11.5% [at 0.462 µM] | activity change, negative = cytotoxicity (Hek293T [2]) -0.823% [at 0.462 µM]

CN(C)C/C=C(/c1ccc(Br)cc1)c1cccnc1
inactive: outcome (CRL-7250) | max response (HEK293) -10.5% | outcome (HaCat [1]) | outcome (NIH3T3 [3]) | outcome (HACAT [5]) | Potency (MCC-13) | Potency (MCC-26) | Potency (MKL-1) | Potency (MKL-2) | outcome (NIH3T3 [4]) | Potency (UISO) | Potency (WaGa) | Potency (C33A) | Potency (CAOV3) | Potency (CASKI) | Potency (HeLa) | Potency (Hek293T [2])

O=C(O)CN(CCN(CC(=O)O)CC(=O)O)CCN(CC(=O)O)CC(=O)O
inactive: max response (CRL-7250) -4.18% | outcome (HEK293) | max response (HaCat [1]) -15.5% | max response (KB-3-1) 28.9% | outcome (HEK293T [6]) inactive [at 17.4 µM] | Potency (MCC-13) | Potency (MCC-26) | Potency (MKL-1) | Potency (MKL-2) | Potency (UISO) | Potency (WaGa) | Potency (C33A) | Potency (CAOV3) | Potency (CASKI) | Potency (Es-2) | Potency (HeLa) | Potency (Hek293T [2])

O=C(CCNNC(=O)c1ccncc1)NCc1ccccc1
inactive: max response (CRL-7250) 0.469% | max response (HEK293) -20% | max response (HaCat [1]) -22% | max response (NIH3T3 [3]) -21.8% | Potency (MCC-13) | Potency (MCC-26) | Potency (MKL-2) | Potency (UISO) | Potency (C33A) | Potency (CAOV3) | Potency (CASKI) | Potency (Es-2) | Potency (HeLa) | Potency (Hek293T [2])

C=CCc1ccccc1OCC(O)CNC(C)C (stereo unspecified)
inactive: max response (CRL-7250) -1.4% | max response (HaCat [1]) 4.41% | max response (NIH3T3 [3]) -0.59% | Potency (MCC-13) | Potency (MCC-26) | Potency (MKL-1) | Potency (MKL-2) | Potency (UISO) | Potency (WaGa) | Potency (C33A) | Potency (CASKI) | Potency (Es-2) | Potency (HeLa) | Potency (Hek293T [2])

Nc1nc(N)c2nc(-c3ccccc3)c(N)nc2n1
active: Potency (WaGa) 26.6 µM | Potency (C33A) 10 µM | Potency (Es-2) 15.8 µM
inactive: max response (CRL-7250) -19.7% | max response (HaCat [1]) -19.1% | max response (KB-3-1) -2.1% | Potency (MCC-26)

CCn1ccnc1CC1COc2ccccc2O1 (stereo unspecified)
inactive: max response (CRL-7250) -3.72% | max response (HaCat [1]) 2.89% | max response (KB-3-1) 19.9% | max response (NIH3T3 [3]) -3.18% | Potency (MCC-13) | Potency (MCC-26) | Potency (MKL-2) | Potency (UISO) | Potency (WaGa) | Potency (C33A) | Potency (CAOV3) | Potency (CASKI) | Potency (Es-2) | Potency (Hek293T [2])

CCO/C([O-])=N/c1c[n+](N2CCOCC2)no1
inactive: outcome (CRL-7250) | max response (HEK293) -1.87% | max response (NIH3T3 [3]) -0.944% | Potency (MCC-13) | Potency (MCC-26) | Potency (MKL-1) | Potency (MKL-2) | Potency (UISO) | Potency (WaGa) | Potency (C33A) | Potency (CAOV3) | Potency (CASKI) | Potency (Es-2) | Potency (HeLa) | Potency (Hek293T [2])

CCOC(=O)C1=C(C)NC(C)=C(C(=O)OC)C1c1cccc([N+](=O)[O-])c1 (stereo unspecified)
inactive: outcome (CRL-7250) | outcome (HaCat [1]) | max response (KB-3-1) -12.8% | max response (NIH3T3 [3]) -0.464% | outcome (HACAT [5]) | Potency (MCC-13) | Potency (MCC-26) | Potency (MKL-1) | Potency (MKL-2) | Potency (UISO) | Potency (WaGa) | Potency (C33A) | Potency (CASKI) | Potency (Es-2) | Potency (HeLa) | Potency (Hek293T [2])

OCCN1CCN(CCCN2c3ccccc3C=Cc3ccccc32)CC1
inactive: outcome (CRL-7250) | outcome (HaCat [1]) | outcome (NIH3T3 [3]) | outcome (HACAT [5]) | Potency (MCC-13) | Potency (MCC-26) | Potency (MKL-2) | outcome (NIH3T3 [4]) | Potency (UISO) | Potency (C33A) | Potency (CAOV3) | Potency (CASKI) | Potency (Es-2) | Potency (Hek293T [2])

CCC(=O)c1ccc2c(c1)N(CCCN(C)C)c1ccccc1S2
inactive: max response (CRL-7250) -1.9% | outcome (HaCat [1]) | max response (KB-3-1) -0.0737% | max response (NIH3T3 [3]) -21.3% | outcome (HACAT [5]) | Potency (MCC-13) | Potency (MCC-26) | Potency (C33A) | Potency (CASKI) | Potency (Es-2) | Potency (HeLa) | Potency (Hek293T [2])

CN1CCN(C2=Nc3ccccc3Oc3ccc(Cl)cc32)CC1
inactive: outcome (CRL-7250) | max response (HaCat [1]) -5.97% | max response (NIH3T3 [3]) -11% | Potency (MCC-13) | Potency (MCC-26) | Potency (MKL-1) | Potency (UISO) | Potency (WaGa) | Potency (C33A) | Potency (CAOV3) | Potency (CASKI) | Potency (Es-2) | Potency (HeLa) | Potency (Hek293T [2])
